{"source": "PubChem BioAssay (EPA / NIEHS)", "note": "Where “and” joins values, the source holds several entries; their conditions need not be identical. Equal entries are not always repeated. Some compounds were tested as several samples or in several runs, with calls that do not always agree. Calls of active or inactive are those of the source. The calls were made as follows: active = hit-call score of the fitted dose curve at least 0.9, where 1 is the maximum; inactive = score below 0.9.", "data": [{"assay": "BSK_4H_Eotaxin3: BioMAP Diversity Plus: 4H Assay for Eotaxin 3 Biomarker Activity (AID 2283000)", "details": "primary human endothelial cells (HUVEC); actives raise or lower the signal", "procedure": "BSK_4H is a cell-based, multiplexed-readout assay that uses umbilical vein endothelium, a human vascular primary cell, with measurements taken at 24 hours after chemical dosing in a 96-well plate.BSK_4H_Eotaxin3 is an assay component measured in the BSK_4H assay. It measures Eotaxin-3 antibody related to regulation of gene expression using ELISA technology.Data from the assay component BSK_4H_Eotaxin3 was analyzed into 1 assay endpoint. This assay endpoint, BSK_4H_Eotaxin3, was analyzed with bidirectional fitting relative to DMSO as the negative control and baseline of activity. Using a type of binding reporter, gain or loss-of-signal activity can be used to understand changes in the signaling as they relate to the gene CCL26. Furthermore, this assay endpoint can be referred to as a primary readout, because this assay has produced multiple assay endpoints where this one serves a signaling function. To generalize the intended target to other relatable targets, this assay endpoint is annotated to the cytokine intended target family, where the subfamily is chemotactic factor.\nThe levels of cell surface (or secreted, indicated by the prefix \"s\") biomarker endpoints were measured by ELISA. Overt cytotoxicity to cells in confluent adherent cultures (all systems other than the BT system) was assessed by measuring total protein levels using sulforhodamine B (SRB) staining in parallel cultures at the time of biomarker measurements, indicated as SRB endpoints. For proliferation assays for adherent cell types, individual cell types are cultured at sub-confluence and relative cell numbers quantified by SRB staining at time points optimized for each system (48 h: 3C and CASM3C systems; 72 h: BT and HDF3CGF systems; 96 h: SAg system). SRB was performed by staining cells with 0.1% SRB after fixation with 10% TCA and reading wells at 560 nm.Viability and proliferation of PBMC (T cells) was quantified by Alamar Blue reduction for the SAg and BT systems. For PBMC viability (referred to as PBMC Cytotoxicity within the assay endpoint names), cells were plated (75,000/well in a 96-well plate) and then chemical samples added for 1 h before addition of activators, SEB and TSST-1 (20 ng/mL final concentration each). Cells were incubated for 90 h. Then, Alamar Blue (20 uL/well) (Invitrogen, Cat DAL1100) was added for 6 h, and the plates were read with a fluorescence microplate reader at 546/580 nm (excitation/emission). For PBMC proliferation, cells were plated and activated as above but incubated for only 16 h prior to addition of Alamar Blue. Plates were read after 6 h.", "values": [{"smiles": "CC(Cl)CN(C)C", "note": "(stereo not given)", "outcome": "inactive"}, {"smiles": "O=C(O)C(Cl)Cl", "outcome": "inactive"}, {"smiles": "COP(=O)(CCC(=O)NCO)OC", "AC50": "0.15 µM (active)", "outcome": "inactive"}, {"smiles": "CCCCCCCc1ccc(O)cc1", "AC50": "31.5 µM (active)"}, {"smiles": "CC(C)(C)c1ccccc1OP(=O)(Oc1ccccc1)Oc1ccccc1", "AC50": "26.2 µM (active)"}, {"smiles": "CCCCC(CC)COC(=O)c1c(Br)c(Br)c(Br)c(Br)c1C(=O)OCC(CC)CCCC", "note": "(stereo not given)", "outcome": "inactive"}, {"smiles": "N#Cc1cc([N+](=O)[O-])ccc1N", "AC50": "4.4 µM (active)"}, {"smiles": "CC(C)Nc1ccc(Nc2ccccc2)cc1", "AC50": "8.74 µM (active)"}, {"smiles": "CCOc1ccc(C(C)(C)COCc2cccc(Oc3ccccc3)c2)cc1", "outcome": "inactive"}, {"smiles": "CCCCN(CCCC)N=O", "outcome": "inactive"}, {"smiles": "C=CC(=O)OCC(F)(F)C(F)F", "AC50": "30 µM (active) and 21 µM (active)"}, {"smiles": "ClC(Cl)(Cl)c1ccccc1", "outcome": "inactive"}, {"smiles": "CCOP(=S)(NC(C)C)Oc1ccccc1C(=O)OC(C)C", "note": "(stereo not given)", "outcome": "inactive"}, {"smiles": "ClC1=C(Cl)C2(Cl)C3C(Cl)C(Cl)CC3C1(Cl)C2(Cl)Cl", "note": "(stereo not given)", "AC50": "31 µM (active)"}, {"smiles": "Nc1ccc([N+](=O)[O-])cc1Cl", "outcome": "inactive"}, {"smiles": "N#Cc1c(-c2ccc(Cl)cc2)[nH]c(C(F)(F)F)c1Br", "AC50": "0.796 µM (active)"}, {"smiles": "O=c1ssc(Cl)c1Cl", "AC50": "4.22 µM (active)"}, {"smiles": "ClC(Cl)c1ccccc1", "outcome": "inactive"}, {"smiles": "OCC1CO1", "note": "(stereo not given)", "outcome": "inactive"}, {"smiles": "OCC(F)(F)OC(F)(F)C(F)(F)OC(F)(F)C(F)(F)OC(F)(F)F", "AC50": "22.3 µM (active) and 42.2 µM (active)"}, {"smiles": "CCNc1nc(Cl)nc(NC(C)(C)C)n1", "outcome": "inactive"}, {"smiles": "CCOS(=O)(=O)OCC", "outcome": "inactive"}, {"smiles": "CCOP(=S)(OCC)SCSCC", "outcome": "inactive"}, {"smiles": "CC(Cl)(Cl)C(=O)O", "outcome": "inactive"}, {"smiles": "Cc1ccc([N+](=O)[O-])cc1C", "outcome": "inactive"}, {"smiles": "CCCCc1ccccc1", "outcome": "inactive"}, {"smiles": "Nc1cc2c3c(c1)C(c1ccccc1)=N[C@@H](NC(=O)c1cccnc1)C(=O)N3CC2", "outcome": "inactive"}, {"smiles": "O=C(O)C(F)(F)OC(F)(F)C(F)(F)OC(F)(F)F", "outcome": "inactive"}, {"smiles": "CCN(CC)c1ccccc1", "outcome": "inactive"}, {"smiles": "CC(Cc1ccc(OCC(=O)O)cc1)NCC(O)c1csc(C(F)(F)F)n1", "note": "(stereo not given)", "outcome": "inactive"}, {"smiles": "c1cc2c3c(cccc3c1)CC2", "outcome": "inactive"}, {"smiles": "O=P(OCC(Br)CBr)(OCC(Br)CBr)OCC(Br)CBr", "note": "(stereo not given)", "outcome": "inactive"}, {"smiles": "CCC(C)(C)c1ccc(O)cc1", "outcome": "inactive"}, {"smiles": "c1ccc2c(c1)Nc1ccccc1S2", "outcome": "inactive"}, {"smiles": "[N-]=[N+]=[N-]", "outcome": "inactive"}, {"smiles": "O=S1(=O)OCC2C(CO1)C1(Cl)C(Cl)=C(Cl)C2(Cl)C1(Cl)Cl", "note": "(stereo not given)", "AC50": "13.1 µM (active)"}, {"smiles": "CCCCN(CCCC)SN(C)C(=O)Oc1cccc2c1OC(C)(C)C2", "AC50": "29.3 µM (active)"}, {"smiles": "FC(F)(F)C(F)(C(F)(F)F)C(F)(F)C(F)(F)CC1CO1", "note": "(stereo not given)", "outcome": "inactive"}, {"smiles": "CCC1(c2ccccc2)C(=O)N=C(O)NC1=O", "note": "(stereo not given)", "outcome": "inactive"}]}]}
